Source: PubChem BioAssay
Rows were chosen to be rich in hits. Some 3.4% of all compounds tested hit in one or more screens of this group.
ANO1 activ: activators or potentiators of mouse TMEM16A chloride channel; Q8BHY3; HEK293 TMEM16A/YFP-H148Q/I152L, iodide quench fluorescence; stronger effect = lower value; B-score at 10 µM; hit rate 0.3% among 340,000;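 active means fluorescence-ratio B-score plate-corrected deviation score at least 3 library SD below zero, with starting fluorescence score within 5 deviations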;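 further: channel opened by trigger with iodide after compound preincubation; score built on the fluorescence ratio of max minus min over baseline; more negative score means more quench and so TMEM16A activation or potentiation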
MEKK2wt PB1 HTS: raises or lowers MEK5 binding to wildtype human MEKK2 PB1 domain | bead flow cytometry, Alexa488-MEK5 binding to MEKK2 WT; actives lie on both sides | binding response (% of control), % at 10 µM | hit rate 1.1% among 290,000 | AID 1531; in the data active means binding response below about 67% or above about 130%
MEKK2 mut-MEK5: signal of MEK5 binding to mutant human MEKK2 PB1 domain; bead flow cytometry, Alexa488-MEK5 binding to MEKK2 mutant; percent response, % at 10 µM; hit rate 0.35% among 290,000; AID 1530; in the data active means percent response above about 24%, passing the limit was not always enough
NTR1 ag: NTR1 (human) agonism. P30989. hit rate 0.17% among 330,000. NTR1-U2OS beta-arrestin-GFP spot imaging, agonist mode. activation, % at 20 µM;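 active means activation at or above 40% of the spot to cytoplasm intensity ratio, with at least 20 cells analyzed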
MEKK3 PB1 HTS: MEKK3-MEK5 PB1 interaction, increase or decrease. hit rate 1.4% among 290,000. Q99759. AID 1529. binding response (% of control), % at 10 µM. bead-based flow cytometry, Alexa488-MEK5 binding to MEKK3; actives lie on both sides; 0 = blocked by unlabeled MEK5, 100 = vehicle;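 active means binding response more than 3 SD above or below the average of its plate-row segment, actives on both sides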;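 further: Alexa488 bead fluorescence after subtracting the streptavidin-only scavenger bead signal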
Target sequence (Q99759 whole entry, looked up): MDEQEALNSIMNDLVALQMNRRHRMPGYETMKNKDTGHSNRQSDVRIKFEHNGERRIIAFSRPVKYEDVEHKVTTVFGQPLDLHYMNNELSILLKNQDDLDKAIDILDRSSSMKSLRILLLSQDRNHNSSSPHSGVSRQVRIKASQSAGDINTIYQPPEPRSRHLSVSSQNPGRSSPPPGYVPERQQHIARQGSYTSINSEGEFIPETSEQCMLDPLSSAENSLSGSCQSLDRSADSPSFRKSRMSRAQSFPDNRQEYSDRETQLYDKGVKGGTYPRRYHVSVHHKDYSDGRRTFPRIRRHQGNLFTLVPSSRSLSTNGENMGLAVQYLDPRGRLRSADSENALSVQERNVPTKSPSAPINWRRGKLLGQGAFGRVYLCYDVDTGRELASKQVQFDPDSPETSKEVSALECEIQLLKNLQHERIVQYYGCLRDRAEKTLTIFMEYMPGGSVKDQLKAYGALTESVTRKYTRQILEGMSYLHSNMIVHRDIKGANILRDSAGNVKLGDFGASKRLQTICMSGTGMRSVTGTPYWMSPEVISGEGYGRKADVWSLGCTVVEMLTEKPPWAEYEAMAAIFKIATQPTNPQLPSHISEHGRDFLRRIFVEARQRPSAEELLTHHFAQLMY
TMEM16A inh: inhibitors of mouse TMEM16A calcium-activated chloride channel. AID 588511. normalized B-score (activity score, 25-100; higher = stronger inhibition) at 10 µM. hit rate 1.2% among 310,000. HEK293 TMEM16A/YFP iodide influx fluorescence, ionomycin. Q8BHY3;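 active means ratio plate-corrected score three or more library SD toward inhibition, starting fluorescence score within five deviations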;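 further: score derived from kinetic fluorescence span divided by baseline fluorescence per well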
MEKK2wt confirm: raises or lowers MEK5 binding to wildtype human MEKK2, retest | shares compounds with MEKK3 PB1 HTS | hit rate 2.4% among 5,900 | bead flow cytometry, Alexa488-MEK5 binding to MEKK2 WT; actives lie on both sides | binding response (% of control), % at 10 µM; in the data active means binding response below about 16% or above about 210%; inactive means in between
MEKK2mut-MEK5: signal of MEK5 binding to mutant human MEKK2, retest. hit rate 2% among 5,900. percent response, % at 10 µM. AID 1893. shares compounds with MEKK3 PB1 HTS. bead flow cytometry, Alexa488-MEK5 binding to MEKK2 mutant; in the data active means percent response mostly above about 71%, no sharp cut-off; inactive means mostly below about 38%;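 further: higher means compound restores mutant binding toward wildtype level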
MEKK3 confirm: confirmation of inhibitors of MEK5 binding to human MEKK3. shares compounds with MEKK3 PB1 HTS. binding response (% of control), % at 10 µM. bead flow cytometry, Alexa488-MEK5 binding to MEKK3; stronger effect = lower value. AID 1894. hit rate 1.8% among 5,900;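 active means binding response below 72% of control, or above a set upper limit, though filed actives all read lower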
Hits are given with their value; – = inactive; · = no result shown; [ ] = remark or other dose.

SMILES	ANO1 activ	MEKK2wt PB1 HTS	MEKK2 mut-MEK5	NTR1 ag	MEKK3 PB1 HTS	TMEM16A inh	MEKK2wt confirm	MEKK2mut-MEK5	MEKK3 confirm
N=c1c(C(=O)NC2CCCCC2)cc2c(=O)n3ccccc3nc2n1Cc1ccco1	–	–	–	–	–	–	·	·	·
COc1ccc(S(=O)(=O)N2CCCCCC2)cc1C(=O)N(C)Cc1ccc(F)cc1	–	·	·	–	·	–	·	·	·
CC1CN(C(=O)COC(=O)c2nn(-c3ccccc3)c(=O)c3ccccc23)CC(C)O1 (stereo unspecified)	–	–	–	–	–	–	·	·	·
CC1(C)C[C@H]2C3=CCC4[C@@]5(C)CC[C@H](O)[C@@](C)(CO)C5CC[C@@]4(C)[C@]3(C)C[C@@H](O)[C@@]2(CO)[C@@H](O)[C@@H]1O (stereo partly specified)	–	·	·	–	·	·	·	·	·
CC1S/C(=C(\C#N)C(=O)NCc2ccco2)N(Cc2ccco2)C1=O (stereo unspecified)	–	38.0[inhibitor]	–	–	49.0[inhibitor]	–	–	–	–
Cc1c(N=Nc2c(-c3ccc([N+](=O)[O-])cc3)[nH]n(C(N)=S)c2=O)cccc1[N+](=O)[O-]	–	–	–	·	–	·	·	·	·
CCN1C(=O)c2cccc3c(S(=O)(=O)NCCCN4CCOCC4)ccc1c23	–	–	–	–	125.0	–	–	–	–
O=C(Nc1ccc(OCC(=O)N2CCOCC2)cc1)Nc1cccc2ccccc12	–	–	–	–	–	–	·	·	·
CCOc1ccc(N2C(=O)CC(NNc3nc4ccccc4s3)C2=O)cc1 (stereo unspecified)	–	–	–	–	–	–	·	·	·
O=C(Cn1cnc2c(OCc3ccccc3)ncnc21)NCCc1c[nH]c2ccccc12	·	·	·	–	·	·	·	·	·
CCCn1c(-c2cccs2)nc2ccccc21	–	–	–	–	–	–	·	·	·
O=C(Nc1ccccc1N1CCOCC1)c1ccc(Cl)nc1	–	–	–	–	72[inhibitor]	–	–	–	–
CCc1ccc2c(c1)c1nnc(NN)nc1n2CC	–	–	–	–	164.0	–	–	–	–
CC1=CC(=O)CC(C)(C)[C@@]1(O)/C=C/[C@@H](C)O[C@@H]1O[C@H](CO)[C@@H](O)[C@H](O)[C@H]1O	–	·	·	–	·	·	·	·	·
N#C/C(=C(/O)COC(=O)c1ccc(C#N)cc1)c1nc2ccccc2s1	–	-1.0[inhibitor]	–	–	–	25	–	–	–
Cc1ccnn1CCC(=O)O	–	–	–	–	129	–	–	–	–
CC(=O)OCC(=O)Nc1ccccc1OC(F)F	–	–	–	–	–	–	·	·	·
Oc1ccc(C[C@@H]2CNCCN2CCc2cc(C(F)(F)F)cc(C(F)(F)F)c2)cc1	–	·	·	–	·	–	·	·	·
Cc1ccc(Cn2cc(/C=N/Nc3ccc([N+](=O)[O-])cn3)c3ccccc32)cc1	–	53[inhibitor]	–	–	–	–	–	–	–
CCC(=O)OCC(=O)Nc1cc([N+](=O)[O-])ccc1Cl	–	–	–	–	–	–	·	·	·
Cn1cc(C(=O)c2cccc(Cl)c2)cc1/C=N\O	–	–	–	–	42[inhibitor]	–	–	–	–
Nc1c(-c2ccccc2)cnn1-c1ccc(C(=O)O)cc1	–	–	–	–	82[inhibitor]	–	–	–	–
Cc1cc(C)c2c(n1)sc1c(O)cc(=O)[nH]c12	–	–	–	–	122	–	–	–	–
COc1ccccc1NC(=O)NCCCl	–	1.0[inhibitor]	–	–	5.0[inhibitor]	–	–	–	–
Cc1csc(NC(=O)C2CCCN(S(=O)(=O)c3ccc(Br)s3)C2)n1 (stereo unspecified)	–	–	–	–	–	–	·	·	·
SMILES	ANO1 activ	MEKK2wt PB1 HTS	MEKK2 mut-MEK5	NTR1 ag	MEKK3 PB1 HTS	TMEM16A inh	MEKK2wt confirm	MEKK2mut-MEK5	MEKK3 confirm
O=C(O)C(Cc1cc(Cl)ccc1Cl)Sc1nc2ccccc2[nH]1 (stereo unspecified)	–	–	–	–	135	–	–	–	–
Cc1cccc(/C=N/N(CCO)C2=NS(=O)(=O)c3ccccc32)c1	–	–	–	–	138.0	–	–	–	–
COc1ccc(C(=O)NCCc2ccc(C(F)(F)F)cc2)cc1S(=O)(=O)N1CCOCC1	–	·	·	–	·	·	·	·	·
C=CC[C@@H](CC(=O)N(CCO)Cc1ccccc1)C(=O)NCCOC(=O)[C@H](CC=C)CC(=O)OC(C)(C)C	–	·	·	–	·	·	·	·	·
O=C(CSc1nc2ccccc2[nH]1)N1CCCCC1	–	–	–	–	–	–	·	·	·
O=C(CCl)Nc1ccc(S(=O)(=O)Nc2nccs2)cc1	–	–	–	–	–	–	·	·	·
C#CCOCCOCCOCCNc1nc(N2CCOCC2)nc(N2CCN(C(=O)[C@H](C)n3cc(CCCN=C(N)N)nn3)CC2)n1	–	2.0[inhibitor]	–	–	1.0[inhibitor]	–	–	–	–
CS(=O)(=O)Nc1ccc(C2=NN(S(C)(=O)=O)C(c3ccc4nccnc4c3)C2)cc1 (stereo unspecified)	–	·	·	–	3.0[inhibitor]	–	–	–	–
CN(C)CCCN(C(=O)c1ccc(S(=O)(=O)N(C)Cc2ccccc2)cc1)c1nc2c(F)cccc2s1	–	196	40	–	–	–	–	–	–
Clc1cccc(Nc2nc(-c3cccnc3)cs2)c1	–	154	·	–	·	–	–	–	–
CCN1CCN(Cc2ccc(NC(=O)c3ccc(C)c(NC(=O)c4c[nH]c5cc(C(F)(F)F)ccc5c4=O)c3)cc2C(F)(F)F)CC1	–	199	83	–	–	–	224	131	–
O=C(NCc1ccccc1)C1(C(F)(F)F)C/C(=C/CCO)CCCO1 (stereo unspecified)	–	–	–	–	–	–	·	·	·
CCC(Sc1nc2cc(OC)c(OC)cc2c(=O)n1Cc1ccc(OC)cc1)C(=O)NCCOC (stereo unspecified)	–	–	–	–	–	–	·	·	·
COc1ccc(S(=O)(=O)Nc2cccc(-c3ccc(N4CCCCCC4)nn3)c2)c(OC)c1	–	–	–	–	–	–	·	·	·
Cc1nn(CCO)c2c1C(=O)CCC2	–	–	–	–	128	–	–	–	–
COC(=O)/C=C1\S/C(=N/N=C/c2ccccc2)NC1=O	–	–	–	–	139	–	–	–	–
CC(C)CCN1C(Nc2ccccc2)=NC[C@@H]1CC(C)C	–	–	–	–	–	–	·	·	·
COc1cc2[nH]c(=O)n(CCC(=O)N3CCc4ccccc4C3)c(=O)c2cc1OC	–	–	–	–	122.0	–	–	–	–
Brc1ccc(-c2csc(/N=C/N3CCCC3)n2)cc1	–	–	–	–	–	–	·	·	·
Cc1ccccc1NC(=O)C(C)N1C(=O)c2ccccc2C1=O (stereo unspecified)	–	–	–	–	–	–	·	·	·
CCS(=O)(=O)N1N=C(c2cccc(NS(C)(=O)=O)c2)CC1c1ccccc1 (stereo unspecified)	–	·	·	–	·	–	·	·	·
